Assay outcomes deposited in PubChem by National Center for Advancing Translational Sciences (NCATS).
Rows were chosen to be rich in hits. Some 8.1% of all compounds tested hit in one or more screens of this group.
ELG1 DNA repair – ELG1-dependent DNA repair inhibition. Potency, µM (doses to about 46.1 µM), for inactives: at the top dose activity change, negative = inhibition, actives largely listed as inhibitors. HEK293T ELG1-luciferase reporter, luminescence, 16 h; DNA damage induced by 5-fluorouridine. actives 2.3% (n = 330,000); note: % is set by controls: 0 for no effect and ±100 for the full control effect; nearly all actives have a fitted effect of over 55% in size
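Overnight (16 hr) co-exposure of 2,000 cells/well to 5-fluorouridine and compound at 37 °C preceded detection. Luciferase was quantified via ONE-Glo luminescence; loss of signal denotes inhibition.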
SW480 rereplic – DNA re-replication induction in SW480 cells; actives 1.8% (n = 340,000); SW480 DNA re-replication, Hoechst DNA content imaging, 48 h; Potency, µM (doses to about 46.1 µM), for inactives: top-dose re-replication activation, most hits filed as activators; note: % of control where 0% means no effect; nearly all actives have a fitted effect of over 55% in size
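Quantitative HTS format with DMSO vehicle controls; 48 hr drug incubation at 37 C, then 40 min Hoechst staining and scanning imager measurement at 405 nm excitation.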
KB-3-1 tox – KB-3-1 parental cell cytotoxicity; KB-3-1 viability, CellTiter-Glo ATP luminescence, 72 h; Potency, µM (top dose mostly 46.1 µM), hits mostly cytotoxic; actives 1.4% (n = 400,000); AID 1347075; note: % is set by controls: 0 for no effect and ±100 for the full control effect; nearly all actives have a fitted effect of over 60% in size
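KB-3-1 cells, DMEM (no phenol red) + 10% FBS; compound by pin transfer, 72 h, 37 °C. Readout: CellTiter-Glo luminescence after 10 min. Data normalized, curve-fitted.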
MCF10A rereplic – DNA re-replication induction in MCF 10a cells. MCF 10A DNA re-replication, Hoechst nuclear intensity, 48 h. Potency, µM (top dose mostly 46.1 µM), inactives show at the top dose activity, positive = re-replication, usual class: activators. actives 2.9% (n = 350,000). AID 624296; note: % of control where 0% means no effect; nearly all actives have a fitted effect of over 50% in size
KB-V1 MDR tox – kills drug-selected multidrug resistant KB-V1 cells | KB-V1 MDR cells viability, CellTiter-Glo, 72 h | Potency, µM (titrated, usually from 46.1 µM), hits mostly cytotoxic | actives 3.4% (n = 400,000) | AID 1347076; note: % is set by controls: 0 for no effect and ±100 for the full control effect; nearly all actives have a fitted effect of over 60% in size
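qHTS viability screen in drug-selected KB-V1 MDR cells: 72 h compound treatment at 37 degrees C, ATP luminescence end point.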
ELG1 FLuc counter – luciferase inhibition in cell-free luciferin readout for ELG1 hits; Potency, µM (titrated, usually from 46.1 µM), for inactives: at the top dose activity change, negative = inhibition, usual class: inhibitors; actives 3% (n = 350); cell-free firefly luciferase luminescence counter-screen, ViewLux; shares compounds with ELG1 DNA repair; note: % is set by controls: 0 for no effect and ±100 for the full control effect
ELG1-Luc inh – inhibits ELG1-dependent DNA repair in HEK293T cells, confirmed | actives 68% (n = 670) | shares compounds with ELG1 DNA repair | Potency, µM (top dose mostly 46.1 µM), for the others: at the top dose activity change, negative = inhibition, usual class: inhibitors | HEK293T ELG1-luciferase levels, luminescence; cells co-treated with 5-fluorouridine | AID 624248; note: % is set by controls: 0 for no effect and ±100 for the full control effect; nearly all actives have a fitted effect of over 55% in size
Target sequence (Q96QE3 whole entry, looked up): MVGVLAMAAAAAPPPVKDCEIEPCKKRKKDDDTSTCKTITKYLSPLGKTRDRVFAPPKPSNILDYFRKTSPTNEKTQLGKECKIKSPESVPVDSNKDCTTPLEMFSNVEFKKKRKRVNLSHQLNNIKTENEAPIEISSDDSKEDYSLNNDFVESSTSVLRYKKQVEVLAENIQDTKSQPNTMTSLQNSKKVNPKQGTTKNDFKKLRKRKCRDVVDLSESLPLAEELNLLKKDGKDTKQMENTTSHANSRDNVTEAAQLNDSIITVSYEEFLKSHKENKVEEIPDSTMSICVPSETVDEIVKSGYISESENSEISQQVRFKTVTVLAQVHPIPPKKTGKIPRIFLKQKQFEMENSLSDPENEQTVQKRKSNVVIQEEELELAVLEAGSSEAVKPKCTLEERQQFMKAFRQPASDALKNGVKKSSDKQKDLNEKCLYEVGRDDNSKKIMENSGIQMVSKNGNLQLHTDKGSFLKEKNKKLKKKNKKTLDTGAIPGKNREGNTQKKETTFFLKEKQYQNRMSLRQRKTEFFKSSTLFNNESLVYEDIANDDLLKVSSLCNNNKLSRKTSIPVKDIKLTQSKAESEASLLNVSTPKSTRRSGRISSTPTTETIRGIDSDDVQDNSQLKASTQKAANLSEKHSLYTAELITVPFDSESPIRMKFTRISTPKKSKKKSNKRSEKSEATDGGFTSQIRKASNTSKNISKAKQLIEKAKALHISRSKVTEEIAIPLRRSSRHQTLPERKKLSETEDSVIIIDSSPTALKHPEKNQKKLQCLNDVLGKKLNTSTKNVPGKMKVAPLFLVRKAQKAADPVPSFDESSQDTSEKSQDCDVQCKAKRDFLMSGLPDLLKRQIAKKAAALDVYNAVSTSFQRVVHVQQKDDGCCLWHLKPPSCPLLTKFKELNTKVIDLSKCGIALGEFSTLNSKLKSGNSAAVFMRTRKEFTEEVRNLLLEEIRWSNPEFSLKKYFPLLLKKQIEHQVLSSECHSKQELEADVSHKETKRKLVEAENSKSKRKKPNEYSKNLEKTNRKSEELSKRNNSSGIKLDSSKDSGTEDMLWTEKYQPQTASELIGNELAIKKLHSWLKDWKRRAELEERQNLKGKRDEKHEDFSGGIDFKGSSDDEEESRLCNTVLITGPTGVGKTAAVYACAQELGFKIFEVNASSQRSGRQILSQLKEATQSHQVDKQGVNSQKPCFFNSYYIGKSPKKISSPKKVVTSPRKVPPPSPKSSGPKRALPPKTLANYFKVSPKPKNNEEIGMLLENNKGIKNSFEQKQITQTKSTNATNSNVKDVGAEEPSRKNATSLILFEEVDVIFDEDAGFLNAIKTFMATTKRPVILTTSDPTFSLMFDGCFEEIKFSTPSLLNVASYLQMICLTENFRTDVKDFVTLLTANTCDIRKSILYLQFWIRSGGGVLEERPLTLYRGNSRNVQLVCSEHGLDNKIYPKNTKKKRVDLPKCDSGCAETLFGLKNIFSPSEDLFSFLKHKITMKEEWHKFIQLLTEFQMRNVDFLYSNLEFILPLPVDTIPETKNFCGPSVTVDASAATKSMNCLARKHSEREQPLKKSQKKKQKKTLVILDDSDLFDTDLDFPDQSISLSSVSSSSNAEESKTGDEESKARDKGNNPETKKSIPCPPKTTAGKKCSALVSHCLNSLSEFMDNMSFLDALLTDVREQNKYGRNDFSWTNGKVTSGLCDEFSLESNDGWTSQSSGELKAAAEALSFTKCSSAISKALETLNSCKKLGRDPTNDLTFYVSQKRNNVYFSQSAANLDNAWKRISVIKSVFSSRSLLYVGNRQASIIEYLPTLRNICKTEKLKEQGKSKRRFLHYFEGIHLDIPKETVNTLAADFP
ELG1 MMS Luc – inhibits ELG1-dependent repair under MMS stimulation in HEK293T cells. AID 624249. shares compounds with ELG1 DNA repair. HEK293T luciferase-tagged ELG1 level, MMS stimulated. actives 53% (n = 670). Potency, µM (doses to about 46.1 µM), for the others: at the top dose activity change, negative = inhibition, usual class: inhibitors; note: % is set by controls: 0 for no effect and ±100 for the full control effect; nearly all actives have a fitted effect of over 60% in size
ELG1 5FU viab – confirmation of ELG1 repair inhibitors: viability with 5FU; AID 624250; shares compounds with ELG1 DNA repair; cell viability with 5-FU, ELG1-dependent repair; Potency, µM (top dose mostly 46.1 µM), for the others: top-dose activity change, negative = viability loss, hits mostly cytotoxic; 670 tested, under 10 active;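 note: ELG1-luc HEK293T cells cotreated with 5-fluorouridine at 10 µM final; viability measured 16 h after compound addition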
ELG1 MMS viab – confirmation of ELG1 repair inhibitors: viability with MMS | actives 33% (n = 670) | Potency, µM (titrated, usually from 46.1 µM), inactives show at the highest dose activity change, negative = viability loss, hits mostly cytotoxic | shares compounds with ELG1 DNA repair | Cell viability with MMS, ELG1-dependent DNA repair | AID 624251;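 note: ELG1-luc HEK293T cells co-treated with 10 µM MMS; viability read 16 h after compound addition; % is set by controls: 0 for no effect and ±100 for the full control effect; nearly all actives have a fitted effect of over 60% in size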
Cell viab unstim – unstimulated viability counter-screen for ELG1 repair hits | actives 8% (n = 900) | Potency, µM (titrated, usually from 45.9 µM), inactives show at the top dose activity change, negative = loss of viability, usual class: cytotoxic | shares compounds with ELG1 DNA repair | cell viability counter-screen, unstimulated, luminescence;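 note: compound exposure lasted 16 hours before reading; % is set by controls: 0 for no effect and ±100 for the full control effect; nearly all actives have a fitted effect of over 55% in size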
FLuc biochem – firefly luciferase inhibition counter-screen; shares compounds with ELG1 DNA repair; purified firefly luciferase, luminescence counter-screen; Potency, µM (top dose mostly 57.5 µM), inactives show at the highest dose activity, negative = inhibition, usual class: inhibitors; actives 10% (n = 350); AID 624253; note: % is set by controls: 0 for no effect and ±100 for the full control effect
Active calls of the source: *; i = inactive; u = inconclusive; x = no result given. Calls come from the whole dose curve; as a rule, active = well fitted curve in the direction sought with a large enough effect; inconclusive = small, poorly fitted or top-dose-only effect, or another doubt; inactive = no such curve, though single readings can be large; an effect the other way counts as inactive or inconclusive. Potency is the fitted concentration of half-maximal effect.

SMILES	ELG1 DNA repair	SW480 rereplic	KB-3-1 tox	MCF10A rereplic	KB-V1 MDR tox	ELG1 FLuc counter	ELG1-Luc inh	ELG1 MMS Luc	ELG1 5FU viab	ELG1 MMS viab	Cell viab unstim	FLuc biochem
CCC(C)NC(=O)c1ccc2nc(-c3ccc(OC)c(OC)c3)c(-c3ccc(OC)c(OC)c3)nc2c1 (configuration not stated)	0.52µM*	u	i	15µM*	i	9%	1.6µM*	-17%	u	-8%	u	-5%
CCNc1ccc(C(=O)OCC(=O)NCc2ccccc2Cl)cc1[N+](=O)[O-]	-1%	-6%	i	u	i	x	x	x	x	x	x	x
COc1ccc(-n2nc(C(=O)NCC(=O)Nc3cc(OC)c(OC)c(OC)c3)c3ccccc3c2=O)cc1	3.3µM*	-1%	i	9%	i	70%	3.2µM*	13µM*	15%	-18%	u	5%
CCc1nc2c(OCc3ccccc3)cccn2c1N(C)C(=O)c1ccc2c(c1)OCO2	x	x	i	x	i	x	x	x	x	x	x	x
CC(=O)C1CCC2C3CCC4CC(=O)CCC4(C)C3C=CC12C (configuration not stated)	x	-3%	i	1%	i	x	x	x	x	x	x	x
Cc1ccc(Cn2ccc(NC(=O)c3nn(C)cc3[N+](=O)[O-])n2)cc1	u	12µM*	u	13µM*	10µM*	x	u	u	-1%	0%	-7%	x
Cc1cc(C)c2nc(Cl)c(CN(Cc3ccco3)C(=O)Nc3ccccc3C)cc2c1	-1%	u	i	u	i	x	x	x	x	x	x	x
O=C(NCc1cccnc1)c1cc(C2CCCCN2C(=O)c2ccccc2)on1 (configuration not stated)	x	x	i	x	i	x	x	x	x	x	x	x
O=C(CSc1ccc2nnc(-c3cccc(F)c3)n2n1)N1CCCc2ccccc21	12µM*	15%	i	0%	i	-5%	14µM*	u	10%	6%	-5%	-1%
COc1ccc(S(=O)(=O)NCCc2nnc3ccc(SCC(=O)Nc4nc(C)cs4)nn23)cc1	1%	2%	i	4%	i	1%	-22%	10%	6%	-7%	-4%	-3%
COc1ccc(N2C(=O)c3ccccc3C2=O)cc1	13%	-1%	i	11%	i	x	x	x	x	x	x	x
CCN1C(=O)c2cccc3c(S(=O)(=O)NCCCN4CCOCC4)ccc1c23	u	-13%	i	24%	i	x	x	x	x	x	x	x
COc1ccc(-c2cc(C)no2)cc1S(=O)(=O)N1CCN(c2cccc(C)c2)C(C)C1 (configuration not stated)	3.3µM*	-3%	12µM*	u	u	x	13µM*	3.1µM*	-7%	4µM*	u	x
CC(/C=N/n1c(-c2ccncc2)n[nH]c1=S)=C\c1ccco1	2.6µM*	15%	i	2%	i	x	13µM*	6.3µM*	-2%	-23%	-2%	x
CC(=O)NC(CC(=O)Nc1ccc(S(=O)(=O)Nc2nccs2)cc1)c1ccccc1 (configuration not stated)	0.52µM*	-3%	i	-2%	i	6%	u	-6%	5%	11%	5%	2%
O=C(Nc1ccc(N2CCN(C(=O)c3ccco3)CC2)c(Cl)c1)c1cccs1	4.1µM*	3%	u	u	23µM*	x	4µM*	13µM*	u	28µM*	25µM*	x
CNC(=O)c1cc(-c2cccs2)on1	x	x	u	x	u	x	x	x	x	x	-6%	x
Cc1nc(N2CCN(S(=O)(=O)c3ccc(F)cc3)CC2)c2c(C)c(C)sc2n1	1%	-3%	i	17%	u	25%	-10%	10%	9%	-1%	-1%	2%
COc1cc2c(cc1OC)CN(c1nc(CN3CCOCC3)nc3sc4c(c13)CCCC4)CC2	2.9µM*	8%	u	18µM*	u	u	4µM*	10µM*	u	16µM*	u	-7%
COc1ccc(/C=N/NC(=O)CCn2c3ccccc3c3ccccc32)cc1OC	-4%	2%	i	5%	i	x	x	x	x	x	x	x
COc1cccc(CNC(=O)C2CCCN(c3nn4c(=O)cc(C)nc4s3)C2)c1 (configuration not stated)	u	-8%	i	-11%	i	1%	x	x	x	x	8%	6%
COc1ccc(NC(=O)CN2CCN(C3c4ccccc4-c4ccccc43)CC2)c(OC)c1	3.7µM*	19%	u	8.2µM*	i	x	4µM*	8.9µM*	u	u	-12%	x
COc1ccc(CNC(=O)C(c2ccc(C)o2)N(Cc2cccs2)C(=O)Cc2cccs2)cc1 (configuration not stated)	21µM*	21%	u	u	15µM*	-14%	11µM*	u	4%	-4%	u	3%
O=C(Nc1ccc(NC(=O)c2ccco2)cc1)c1ccco1	0%	1%	i	1%	i	x	x	x	x	x	x	x
